Measurements: PubChem BioAssay (NCATS)
Results filed as inconclusive are left out. Active and inactive are the calls of the source. Unless noted, calls follow the shape of the dose curve; as a rule, active = well fitted curve in the direction sought with a large enough effect; inconclusive = small, poorly fitted or top-dose-only effect, or another doubt; inactive = no such curve, though single readings can be large; an effect the other way counts as inactive or inconclusive.

Legend:
[1] = target: Vitamin D3 receptor (Homo sapiens) (UniProt P11473); assay: qHTS assay for small molecule antagonists of vitamin D receptor signaling (AID 588541; calls by dose curve;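 also: receptor activated by calcitriol during compound treatment; series mostly up to about 77 µM; % is scaled to controls: 0 for no effect and ±100 for the full control effect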)
Sequence of Vitamin D3 receptor (Homo sapiens) (P11473 whole entry, looked up): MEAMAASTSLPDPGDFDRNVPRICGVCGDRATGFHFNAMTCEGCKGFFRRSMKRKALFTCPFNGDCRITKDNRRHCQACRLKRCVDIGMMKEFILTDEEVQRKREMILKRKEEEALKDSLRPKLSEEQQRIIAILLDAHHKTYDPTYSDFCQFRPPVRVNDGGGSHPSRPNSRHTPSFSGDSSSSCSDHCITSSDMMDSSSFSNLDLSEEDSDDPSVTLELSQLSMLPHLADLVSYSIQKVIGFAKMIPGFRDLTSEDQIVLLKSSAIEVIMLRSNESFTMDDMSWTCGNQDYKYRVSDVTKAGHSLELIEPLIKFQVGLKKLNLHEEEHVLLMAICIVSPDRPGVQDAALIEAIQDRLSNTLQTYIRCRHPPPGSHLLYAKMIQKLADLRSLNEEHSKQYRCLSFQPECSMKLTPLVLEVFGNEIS
How it was run: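 VDR-UAS-bla HEK293T cells (2000/well, 2% charcoal-stripped FBS) were treated with titrated compounds plus 1-alpha,25-dihydroxyvitamin D3 (50 nM or 3 nM final) for 16 h at 37 C. CCF4 beta-lactamase fluorescence was read; Hill fits gave IC50.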

[2] = target: Vitamin D3 receptor (Homo sapiens) (UniProt P11473); assay: qHTS assay for small molecule agonists of vitamin D receptor signaling (AID 588543; calls by dose curve;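 also: 0% = DMSO basal and 100% = reference agonist control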)
How it was run: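 Measured: β-lactamase reporter activity (CCF4, 405 nm excitation, 460/530 nm emission) in HEK293T VDR-UAS-bla cells after 16 h compound exposure at 37 °C. Normalization against 50 nM 1α,25-dihydroxyvitamin D3 and DMSO; Hill-fit EC50.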

[3] = qHTS assay for small molecule agonists of retinoid X receptor alpha signaling (AID 588544); details: HEK293T RXRa-UAS-bla, beta-lactamase reporter, 18 h; 530 nm emission
[4] = target: Thyroid hormone receptor beta (Homo sapiens) (UniProt P10828); assay: qHTS assay for small molecule agonists of thyroid hormone receptor beta signaling (AID 588545; calls by dose curve;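 also: 0% = DMSO only and 100% = 10 nM T3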)
Sequence of Thyroid hormone receptor beta (Homo sapiens) (P10828 whole entry, looked up): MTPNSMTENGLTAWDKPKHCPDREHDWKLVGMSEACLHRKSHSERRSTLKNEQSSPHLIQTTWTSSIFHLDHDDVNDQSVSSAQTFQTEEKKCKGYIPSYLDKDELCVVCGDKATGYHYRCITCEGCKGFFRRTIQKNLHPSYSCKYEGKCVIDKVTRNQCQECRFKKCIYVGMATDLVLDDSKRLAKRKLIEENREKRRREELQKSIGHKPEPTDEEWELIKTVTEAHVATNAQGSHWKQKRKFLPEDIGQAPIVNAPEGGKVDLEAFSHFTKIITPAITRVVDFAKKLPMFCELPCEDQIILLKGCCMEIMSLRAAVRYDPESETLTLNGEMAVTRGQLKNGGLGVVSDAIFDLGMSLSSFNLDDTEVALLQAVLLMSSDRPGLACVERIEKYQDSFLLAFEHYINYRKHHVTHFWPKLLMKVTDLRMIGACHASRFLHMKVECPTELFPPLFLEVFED
How it was run: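 TR-UAS-bla GripTite HEK 293 cells (2500/well, medium with 2% charcoal/dextran FBS) were treated in agonist mode for 18 h at 37 C, titrated. Beta-lactamase was read by CCF4 ratio after 2 h; normalized to 10 nM T3 (100%) and DMSO, Hill-fitted for EC50 and efficacy.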

[5] = qHTS assay for small molecule antagonists of retinoid X receptor alpha signaling (AID 588546; active = well fitted inhibition curve with a large enough effect in the signal ratio, with a control signal flat, not every such curve was filed as active; the % refers to the signal ratio;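 also: cells stimulated with 9-cis-retinoic acid as agonist; % is scaled to controls: 0 for no effect and ±100 for the full control effect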); details: HEK293T RXRa-UAS-bla, beta-lactamase ratio, antagonist mode; measured here: W530 green channel, cytotoxicity proxy
How it was run: (§1)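 Beta-lactamase reporter inhibition, read as CCF4 fluorescence ratio (ex 405, em 460/530 nm) after 2 h at RT. HEK293T UAS-bla cells, 2500/well, were stimulated with 9-cis-RA at 500 or 100 nM final alongside test compound for 18 h at 37 C.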

[6] = target: Retinoic acid receptor RXR-alpha (Homo sapiens) (UniProt P19793); assay: as above; details: HEK293T RXRa-UAS-bla, beta-lactamase ratio, antagonist mode
Sequence of Retinoic acid receptor RXR-alpha (Homo sapiens) (P19793 whole entry, looked up): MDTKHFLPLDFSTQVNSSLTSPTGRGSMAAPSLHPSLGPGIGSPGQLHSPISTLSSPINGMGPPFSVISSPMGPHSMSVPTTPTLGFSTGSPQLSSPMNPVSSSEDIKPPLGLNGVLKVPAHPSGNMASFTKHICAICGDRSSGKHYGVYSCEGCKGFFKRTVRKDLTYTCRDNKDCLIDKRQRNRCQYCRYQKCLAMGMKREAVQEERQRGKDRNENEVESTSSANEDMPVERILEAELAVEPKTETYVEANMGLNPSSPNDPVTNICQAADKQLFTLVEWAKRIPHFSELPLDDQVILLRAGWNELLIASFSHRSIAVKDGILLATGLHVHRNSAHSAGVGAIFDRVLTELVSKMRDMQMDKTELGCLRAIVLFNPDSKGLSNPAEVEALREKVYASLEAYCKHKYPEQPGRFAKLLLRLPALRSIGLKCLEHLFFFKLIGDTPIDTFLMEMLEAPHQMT
How it was run: as §1

[7] = target: Voltage-gated inwardly rectifying potassium channel KCNH2 (Homo sapiens) (UniProt Q12809); assay: qHTS Assay for Small Molecule Inhibitors of the Human hERG Channel Activity (AID 588834);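 also: top concentration of the series differs between compounds; % is scaled to controls: 0 for no effect and ±100 for the full control effect; lower thallium flux fluorescence means stronger hERG block; nearly all actives have a fitted effect of over 50% in size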
Sequence of Voltage-gated inwardly rectifying potassium channel KCNH2 (Homo sapiens) (Q12809 whole entry, looked up): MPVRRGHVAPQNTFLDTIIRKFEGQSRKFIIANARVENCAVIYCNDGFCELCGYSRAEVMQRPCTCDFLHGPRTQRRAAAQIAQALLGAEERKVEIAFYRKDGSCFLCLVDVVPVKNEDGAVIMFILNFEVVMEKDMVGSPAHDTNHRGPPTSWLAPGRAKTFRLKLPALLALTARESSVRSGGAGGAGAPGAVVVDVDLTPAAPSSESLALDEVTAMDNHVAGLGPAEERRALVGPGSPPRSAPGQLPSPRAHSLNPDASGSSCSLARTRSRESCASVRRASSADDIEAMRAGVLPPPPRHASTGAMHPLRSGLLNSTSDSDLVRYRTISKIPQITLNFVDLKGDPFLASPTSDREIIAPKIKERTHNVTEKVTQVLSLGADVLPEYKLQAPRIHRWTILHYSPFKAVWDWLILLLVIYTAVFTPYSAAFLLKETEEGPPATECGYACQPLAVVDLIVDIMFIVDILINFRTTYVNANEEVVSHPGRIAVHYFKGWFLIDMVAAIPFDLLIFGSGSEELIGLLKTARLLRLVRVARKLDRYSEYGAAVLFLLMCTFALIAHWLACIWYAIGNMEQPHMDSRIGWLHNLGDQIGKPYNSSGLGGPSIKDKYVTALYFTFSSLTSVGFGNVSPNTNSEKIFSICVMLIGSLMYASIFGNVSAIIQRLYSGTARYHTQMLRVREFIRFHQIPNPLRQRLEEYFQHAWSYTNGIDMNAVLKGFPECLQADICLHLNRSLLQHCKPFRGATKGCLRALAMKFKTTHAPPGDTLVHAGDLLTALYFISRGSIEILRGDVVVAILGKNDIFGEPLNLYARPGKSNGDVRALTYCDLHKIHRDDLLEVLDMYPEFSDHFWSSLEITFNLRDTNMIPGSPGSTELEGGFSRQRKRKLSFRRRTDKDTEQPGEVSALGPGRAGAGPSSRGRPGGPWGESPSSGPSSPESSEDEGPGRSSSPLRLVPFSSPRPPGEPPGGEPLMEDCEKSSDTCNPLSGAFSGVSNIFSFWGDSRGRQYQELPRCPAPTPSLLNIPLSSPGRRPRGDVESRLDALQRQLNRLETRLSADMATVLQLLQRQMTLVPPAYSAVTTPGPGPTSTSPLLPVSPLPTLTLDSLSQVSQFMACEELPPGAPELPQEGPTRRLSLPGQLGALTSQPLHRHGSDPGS
How it was run: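 Blockade is seen as reduced FluxOR thallium-flux fluorescence in U2OS cells expressing hERG from a BacMam construct, in Opti-MEM with 2% FCS. Concentration-response data fitted to the Hill equation for AC50.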

[8] = qHTS assay for small molecule agonists of the antioxidant response element (ARE) signaling pathway (AID 651741; active = well fitted activation curve with a large enough effect in the signal ratio; the % refers to the signal ratio; also: % of control where 0% means no effect)
How it was run: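 Compounds in DMSO are pinned onto HepG2 ARE-bla cells (2,000/well) that were preincubated 5 h; plates stay 16 h at 37 C, then beta-lactamase activity is detected with LiveBLAzer B/G substrate by fluorescence.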

[9] = qHTS assay for small molecule activators of the nuclear factor-kappa B (NF-kB) signaling pathway (AID 651749; active = well fitted activation curve with a large enough effect in the signal ratio; the % refers to the signal ratio; also: series mostly up to about 77 µM; % of control where 0% means no effect); details: NF-kB-bla ME-180 cells, beta-lactamase FRET ratio, 16 h; stronger effect = higher value
How it was run: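 Screening used 2,000 ME-180 reporter cells per well exposed to pinned compound (23 nL) or DMSO; after 16 hr at 37C, beta-lactamase expression under NF-kB control was assessed through FRET.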

[10] = qHTS assay for small molecule disruptors of the mitochondrial membrane potential - 1 hr assay (AID 651754; calls by dose curve; also: % is scaled to controls: 0 for no effect and ±100 for the full control effect; nearly all actives have a fitted effect of over 35% in size)
How it was run: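 HepG2 cells, attached overnight, were exposed to compound for 1 hr at 37C, then stained 30 min with a potentiometric dye. Ratio of red aggregate (590nm) to green monomer (535nm) fluorescence reports membrane potential; collapse shifts signal toward green.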

[11] = qHTS assay for small molecule disruptors of the mitochondrial membrane potential - 5 hr assay (AID 651755; calls by dose curve; also: % is scaled to controls: 0 for no effect and ±100 for the full control effect; nearly all actives have a fitted effect of over 40% in size)
How it was run: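 HepG2 cells, attached overnight at 37C, were exposed to compound or DMSO for 5 hr at 37C, 5% CO2. Mito-MPS dye was then added for 30 min, and fluorescence read at 490/535 nm (monomers) and 540/590 nm (aggregates).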

[12] = target: Tumor necrosis factor (Homo sapiens) (UniProt P01375); assay: qHTS assay to identify small molecules that stimulate Tumor Necrosis Factor-alpha (TNF-alpha) secretion (AID 651757; active = well fitted curve in the direction sought with a large enough effect in the signal ratio; the % refers to the signal ratio; also: 0% is about no effect)
Sequence of Tumor necrosis factor (Homo sapiens) (P01375 whole entry, looked up): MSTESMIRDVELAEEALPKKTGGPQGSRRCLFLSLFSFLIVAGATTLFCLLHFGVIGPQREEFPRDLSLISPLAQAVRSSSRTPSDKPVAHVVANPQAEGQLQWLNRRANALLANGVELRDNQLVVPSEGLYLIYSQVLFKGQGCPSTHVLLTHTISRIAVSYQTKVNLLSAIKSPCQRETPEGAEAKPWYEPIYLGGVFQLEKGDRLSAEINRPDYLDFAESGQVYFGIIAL
How it was run: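 THP-1 cells (3000/well) exposed to compounds 17 hrs at 37 C. Secreted TNF-alpha detected by HTRF with cryptate- and XL665-labeled anti-TNF-alpha antibodies after 3 hr at room temperature.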

[13] = qHTS assay for environmental chemicals that activate the Aryl hydrocarbon Receptor (AhR) signaling pathway (AID 651777); details: 1A2-DRE human hepatoma cells, luciferase, 24 h; activation: stronger effect = higher value; also: % of control where 0% means no effect; nearly all actives have a fitted effect of over 15% in size
How it was run: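 Measured luciferase activity, read 30 min after One-Glo addition at room temperature, from human hepatoma cells bearing a dioxin response element–CYP1A2 promoter reporter and exposed to compound for 24 hr at 37 C.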

[14] = target: Peroxisome proliferator-activated receptor alpha (Homo sapiens) (UniProt Q07869); assay: qHTS assay for small molecule agonists of the peroxisome proliferator-activated receptor alpha (PPARalpha) signaling pathway (AID 651778); details: PathHunter PPARalpha complementation, chemiluminescence, 6 h; max response: stronger effect = higher value; also: % of control where 0% means no effect
Sequence of Peroxisome proliferator-activated receptor alpha (Homo sapiens) (Q07869 whole entry, looked up): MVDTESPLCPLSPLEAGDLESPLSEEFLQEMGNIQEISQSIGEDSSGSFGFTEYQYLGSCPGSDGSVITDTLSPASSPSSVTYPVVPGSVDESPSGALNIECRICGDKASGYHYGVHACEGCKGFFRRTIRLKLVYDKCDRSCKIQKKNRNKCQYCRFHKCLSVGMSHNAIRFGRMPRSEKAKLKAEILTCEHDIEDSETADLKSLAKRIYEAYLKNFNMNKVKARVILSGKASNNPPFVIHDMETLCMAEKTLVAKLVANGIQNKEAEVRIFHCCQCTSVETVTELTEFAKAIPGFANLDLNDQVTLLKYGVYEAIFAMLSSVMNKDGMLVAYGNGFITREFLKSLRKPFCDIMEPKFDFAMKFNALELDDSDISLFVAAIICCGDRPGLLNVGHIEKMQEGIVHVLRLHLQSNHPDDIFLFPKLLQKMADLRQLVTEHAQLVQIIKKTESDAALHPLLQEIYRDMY
How it was run: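 Cells plated at 2,000/well and held overnight at 37 C, 5% CO2, then compound added by pin tool for 6 hr; after PathHunter detection reagent and 60 min at room temperature, chemiluminescence from enzyme complementation was read.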

[15] = target: Nuclear receptor ROR-gamma (Homo sapiens) (UniProt P51449); assay: qHTS assay for small molecule antagonists of the retinoid-related orphan receptor gamma (ROR-gamma) signaling pathway (AID 651802);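 also: luciferase reporter luminescence driven by ROR response element; series mostly up to about 92 µM; % is scaled to controls: 0 for no effect and ±100 for the full control effect; nearly all actives have a fitted effect of over 60% in size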
Sequence of Nuclear receptor ROR-gamma (Homo sapiens) (P51449 whole entry, looked up): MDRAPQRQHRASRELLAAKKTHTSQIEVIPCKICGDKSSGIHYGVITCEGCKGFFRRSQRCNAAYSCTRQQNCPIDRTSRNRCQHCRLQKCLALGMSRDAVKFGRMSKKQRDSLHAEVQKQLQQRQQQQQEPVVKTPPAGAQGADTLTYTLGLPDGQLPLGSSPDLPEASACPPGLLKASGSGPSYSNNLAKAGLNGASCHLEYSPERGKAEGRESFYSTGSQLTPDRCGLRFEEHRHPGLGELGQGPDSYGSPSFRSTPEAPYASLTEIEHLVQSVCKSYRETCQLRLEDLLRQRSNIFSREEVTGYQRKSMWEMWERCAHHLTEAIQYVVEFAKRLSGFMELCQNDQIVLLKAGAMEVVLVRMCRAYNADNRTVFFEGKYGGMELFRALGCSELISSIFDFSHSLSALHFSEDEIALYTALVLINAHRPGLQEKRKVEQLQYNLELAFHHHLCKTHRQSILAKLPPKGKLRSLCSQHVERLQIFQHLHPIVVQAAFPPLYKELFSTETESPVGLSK
How it was run: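 CHO cells with TET-inducible ROR-gamma and RORE-luciferase reporter, dosed then doxycycline-induced. After 16 h at 37C, One-Glo luminescence read; decreased signal indicates antagonism.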

[16] = qHTS assay for small molecule agonists of the antioxidant response element (ARE) signaling pathway measured by Nrf2-dependant transcriptional activity (AID 720636; active = well fitted curve in the direction sought with a large enough effect in the repeat runs; an effect the other way counts as inactive or inconclusive;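 also: HepG2 cells with an ARE-driven luciferase reporter; % of control where 0% means no effect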)
How it was run: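 In HepG2 cells engineered with an Nrf2-responsive luciferase gene, ARE induction was quantified as luminescence after 16 hr compound treatment at 37 C.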

[17] = qHTS assay for small molecule antagonists of the retinoid-related orphan receptor gamma (ROR-gamma) signaling pathway - cell viability counter screen (AID 720652; active = well fitted curve in the direction sought with a large enough effect in the repeat runs; an effect the other way counts as inactive or inconclusive;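 also: series mostly up to about 92 µM; compound exposure lasted 16 hr before ATP read; % is scaled to controls: 0 for no effect and ±100 for the full control effect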)
How it was run: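 CHO cells carrying TET-inducible ROR and RORE-luciferase reporter, plated 5 hr, then dosed with compound plus doxycycline. After 16 hr at 37 C, viability read as intracellular ATP by CellTiter-Glo luminescence.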

[18] = qHTS assay for small molecule agonists of the antioxidant response element (ARE) signaling pathway measured by Nrf2-dependant transcriptional activity - cell viability counter screen (AID 720653; active = well fitted curve in the direction sought with a large enough effect in the repeat runs; an effect the other way counts as inactive or inconclusive; also: % is scaled to controls: 0 for no effect and ±100 for the full control effect); details: ARE-bla HepG2 viability, CellTiter-Glo ATP luminescence, 16 h; max response: stronger effect = lower value
How it was run: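 ARE-bla HepG2 cells (2,000/well) rested 5 hrs at 37C/5% CO2, then exposed to compounds in DMSO for 16 hrs. Viability was read in the same wells as intracellular ATP by luminescence, 30 min at room temperature after reagent addition.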

[19] = qHTS assay for cell viability of the p53RE-bla HCT-116 cell line (AID 743292); also: % is scaled to controls: 0 for no effect and ±100 for the full control effect; nearly all actives have a fitted effect of over 55% in size
How it was run: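 Intracellular ATP of p53RE-bla HCT-116 cells measured by luciferase luminescence following 16 h compound incubation at 37 C; DMSO-only wells served as vehicle controls.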

[20] = target: Glutathione peroxidase 1 (Homo sapiens) (UniProt P07203); assay: Primary qHTS Assay for Inhibitors of Recombinant Selenoprotein Glutathione Peroxidase 1 (GPX1) (AID 1845191); also: % is scaled to controls: 0 for no effect and ±100 for the full control effect; nearly all actives have a fitted effect of over 65% in size
Sequence of Glutathione peroxidase 1 (Homo sapiens) (P07203 whole entry, looked up): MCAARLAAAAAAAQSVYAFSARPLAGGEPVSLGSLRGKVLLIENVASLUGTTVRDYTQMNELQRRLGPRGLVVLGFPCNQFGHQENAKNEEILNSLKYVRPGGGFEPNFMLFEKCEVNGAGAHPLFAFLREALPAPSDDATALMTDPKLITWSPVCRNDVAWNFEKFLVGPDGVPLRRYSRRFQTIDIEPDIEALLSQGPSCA
How it was run: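 Recombinant GPX1 (10 nM final) was preincubated with compound for 30 min at room temperature, then reacted with 1 mM GSH, 0.5 mM CHP, 0.5 mM NADPH and 100 nM glutathione reductase; NADPH fluorescence (340/450 nm) was read at 0 and 15 min.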

[21] = target: Phospholipid hydroperoxide glutathione peroxidase GPX4 (Homo sapiens) (UniProt P36969); assay: Primary qHTS Assay for Inhibitors of Recombinant Selenoprotein Glutathione Peroxidase 4 (GPX4) (AID 1845192); also: series mostly up to about 50 µM; % is scaled to controls: 0 for no effect and ±100 for the full control effect; nearly all actives have a fitted effect of over 65% in size
Sequence of Phospholipid hydroperoxide glutathione peroxidase GPX4 (Homo sapiens) (P36969 whole entry, looked up): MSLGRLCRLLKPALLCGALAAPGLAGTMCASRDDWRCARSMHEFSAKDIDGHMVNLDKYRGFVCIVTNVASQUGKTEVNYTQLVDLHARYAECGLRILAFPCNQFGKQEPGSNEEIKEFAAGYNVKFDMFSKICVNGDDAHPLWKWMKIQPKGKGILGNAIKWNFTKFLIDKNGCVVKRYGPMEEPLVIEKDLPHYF
How it was run: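 GR-coupled readout: 100 nM GR, 1 mM GSH, 0.5 mM NADPH; NADPH fluorescence (ex 340/em 450 nm) read at t=0 and after 15 min RT. GPX4 200 nM, preincubated 30 min with compound; substrate 0.5 mM CHP.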

[22] = target: Nuclear receptor subfamily 1 group I member 2 (Rattus norvegicus) (UniProt Q9R1A7); assay: qHTS assay for small molecule activators of the rat pregnane X receptor (rPXR) signaling pathway (AID 651751; call rule not given here; also: 0% is about no effect); details: rPXR reporter cells, luciferase (One-Glo), 24 h
Sequence of Nuclear receptor subfamily 1 group I member 2 (Rattus norvegicus) (Q9R1A7 whole entry, looked up): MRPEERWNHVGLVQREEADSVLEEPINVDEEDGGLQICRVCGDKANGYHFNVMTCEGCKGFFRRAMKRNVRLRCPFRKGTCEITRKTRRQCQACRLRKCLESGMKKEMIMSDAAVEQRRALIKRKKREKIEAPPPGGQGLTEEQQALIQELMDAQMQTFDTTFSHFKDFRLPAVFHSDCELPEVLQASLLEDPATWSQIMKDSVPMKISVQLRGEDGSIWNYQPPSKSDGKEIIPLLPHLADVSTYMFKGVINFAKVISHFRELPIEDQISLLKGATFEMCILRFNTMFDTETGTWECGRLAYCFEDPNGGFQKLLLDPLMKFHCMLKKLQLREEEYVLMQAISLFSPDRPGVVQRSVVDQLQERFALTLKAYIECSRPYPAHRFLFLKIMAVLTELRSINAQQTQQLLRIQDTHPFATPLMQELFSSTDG

[23] = qHTS assay for small molecule activators of the human pregnane X receptor (PXR) signaling pathway (AID 720659; call rule not given here; also: 0% is about no effect)

O=S(=O)(O)c1ccccc1
inactive: outcome [1] | outcome [2] | outcome [4] | max response [6] -0.701% | Potency [7] | Potency [8] | activation [9] 0.223% | Potency [10] | Potency [11] | outcome [12] | activation [13] -0.565% | max response [14] -0.704% | Potency [15] | Potency [16] | Potency [17] | max response [18] 11% | Potency [19] | Potency [20] | Potency [21] | max response [22] 2.35% | outcome [23]
0.332%: max response [3]
5.99%: max response [5]
